# Where “and” joins values, the source holds several entries; their conditions need not be identical. Equal entries are not always repeated. A number with no mark means an inactive call. Records with an inconclusive call do not appear. Entries that show only a call come without a potency. Calls of active or inactive are those of the source. Unless noted, the call rests on the fitted dose curve; in most records, active means well fitted curve in the direction sought with a large enough effect; inconclusive means small, poorly fitted or top-dose-only effect, or another doubt; inactive means no such curve, though single readings can be large; an effect the other way counts as inactive or inconclusive. Peptide text beside a SMILES is read from it.
# Tests used:
# [1] = Confirmation and Secondary Assay for Modulators of Hemoglobin Beta Chain Splicing at IVS2 654 locus (AID 910);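 further: HeLa cells stably carrying EGFP split by mutant beta-globin IVS2-654 intron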
# How it was run: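 HeLa cells stably expressing EGFP interrupted by β-globin IVS2-654 intron, seeded overnight in Opti-MEM/2% FCS, then treated 2 days at 37 °C. Restored splicing read as total peak GFP intensity per well by laser scanning cytometry (488 nm excitation, 500–520 nm emission); 500 nM antisense PNA as control.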
# [2] = Confirmation and Secondary Assay for Modulators of Hemoglobin Beta Chain Splicing at IVS2 705 locus (AID 930);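 further: HeLa cells stably expressing the EGFP-705 splicing reporter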
# How it was run: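 Restored EGFP fluorescence after 2-day compound exposure reports splicing correction in IVS2-705 EGFP reporter HeLa cells; positive control was 500 nM splice-blocking PNA oligo. Signal measured as well total peak GFP intensity (488 nm excitation).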
# [3] = S16 Schwann cell PMP22 intronic element firefly luciferase assay (AID 624032); further: nearly all actives have a fitted effect of over 30% in size; further: potency means the concentration at half of the fitted maximal effect
# How it was run: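 Rat S16 Schwann cells stably carrying firefly luciferase driven by a PMP22 intronic element, in 10% FBS, treated 24 h at 37 C. ONE-Glo luminescence normalized to PTC124 control and DMSO (0%); curves classed by r2, magnitude and activity.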
# [4] = S16 Schwann cell PMP22 intronic element beta-lactamase assay (AID 624044; calls by dose curve; further: nearly all actives have a fitted effect of over 15% in size; further: potency means the concentration at half of the fitted maximal effect)
# How it was run: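 Beta-lactamase reporter under a PMP22 intronic regulatory element in stable S16 rat Schwann cells; 24 h compound exposure. 460 nm blue signal normalized between DMSO (0%) and potassium clavulanate, with 535 nm FRET tracking viability; curves classed by r2 and response.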
# 7G8 = assay: qHTS profiling for inhibitors of Plasmodium falciparum proliferation (AID 504749); further: nearly all actives have a fitted effect of over 60% in size; further: potency means the concentration at half of the fitted maximal effect; conditions: P. falciparum in erythrocytes, SYBR Green DNA, 72 h; series mostly up to 12.8 µM
# How it was run: (§1)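 SYBR Green fluorescence (ex 485 nm, em 535 nm) reports parasite DNA after 72 h compound exposure of infected red cells at 0.3% parasitemia, 2.5% hematocrit; signal normalized to 0.29 uM artemisinin and vehicle wells.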
# CP203 = assay: as above; conditions: P. falciparum in erythrocytes, SYBR Green DNA, 72 h; series mostly up to 12.8 µM
# How it was run: as §1
# CP215 = assay: as above; conditions: P. falciparum in erythrocytes, SYBR Green DNA, 72 h; series mostly up to 12.8 µM
# How it was run: as §1
# CP335 = assay: as above; conditions: P. falciparum in erythrocytes, SYBR Green DNA, 72 h; series mostly up to 12.8 µM
# How it was run: as §1
# DFO2036 = assay: as above; conditions: P. falciparum in erythrocytes, SYBR Green DNA, 72 h; series mostly up to 12.8 µM
# How it was run: as §1
# DIV14 = assay: as above; conditions: P. falciparum in erythrocytes, SYBR Green DNA, 72 h; series mostly up to 12.8 µM
# How it was run: as §1
# ICS = assay: as above; conditions: P. falciparum in erythrocytes, SYBR Green DNA, 72 h; series mostly up to 12.8 µM
# How it was run: as §1
# TAB113 = assay: as above; conditions: P. falciparum in erythrocytes, SYBR Green DNA, 72 h; series mostly up to 12.8 µM
# How it was run: as §1
# W2 = assay: as above; conditions: P. falciparum in erythrocytes, SYBR Green DNA, 72 h; series mostly up to 12.8 µM
# How it was run: as §1
# [5] = target: Cytochrome P450 3A4 (Homo sapiens) (UniProt P08684); assay: qHTS Assay for Inhibitors and Substrates of Cytochrome P450 3A4 (AID 884); further: nearly all actives have a fitted effect of over 50% in size; further: potency means the concentration at half of the fitted maximal effect
# How it was run: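 Luminescent readout of luciferin produced by CYP3A4 (20 nM) dealkylation of Luciferin-PPXE, 25 uM (its KM). NADPH-driven reaction ran 60 min at RT after 10 min compound preincubation; data scaled to 57 uM ketoconazole as 100% inhibition.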
# [6] = target: Cytochrome P450 3A4 (Homo sapiens) (UniProt P08684); assay: qHTS Assay for Activators of Cytochrome P450 3A4 (AID 885); further: nearly all actives have a fitted effect of over 65% in size
# How it was run: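 CYP3A4 activity: Luciferin-PPXE O-dealkylation, 25uM substrate, 200mM KPO4, RT throughout. Read-out is luciferase luminescence; higher values reflect activation.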
# [7] = target: Cytochrome P450 2D6 (Homo sapiens) (UniProt P10635); assay: qHTS Assay for Inhibitors and Substrates of Cytochrome P450 2D6 (AID 891); further: nearly all actives have a fitted effect of over 60% in size; further: potency means the concentration at half of the fitted maximal effect
# How it was run: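 Luminescent read-out of luciferin formed by 5 nM human CYP2D6 demethylating 30 uM Luciferin-ME EGE (Km level) over 60 min at room temperature after NADPH regeneration addition. Data normalized to full inhibition by 1.43 uM quinidine.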
# [8] = target: Glucocorticoid receptor (Homo sapiens) (UniProt P04150); assay: GR-EFC Redistribution (AID 451; calls by dose curve; further: potency means the concentration at half of the fitted maximal effect); conditions: CHO-K1 GR-EFC translocation, beta-gal luminescence, 2 h
# How it was run: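 CHO-K1 cells expressing nuclear EA and GR-ED fragments of b-gal; compounds titrated up to 46 uM final, 2 h at 37 C. GR nuclear translocation read as complemented b-gal luminescence after 1 h RT detection.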
# [9] = target: Cytochrome P450 2C19 (Homo sapiens) (UniProt P33261); assay: qHTS Assay for Inhibitors and Substrates of Cytochrome P450 2C19 (AID 899); further: nearly all actives have a fitted effect of over 60% in size
# How it was run: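 Luminescent read-out of luciferin formed from Luciferin-H EGE (10uM, equal to KM). Enzyme 5nM in 50mM KPO4; compound added, 10 min at 37C, then NADPH regenerating system for 60 min at 37C. Full inhibition defined by 57uM ketoconazole.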
# Cytochrome P450 3A4 (Homo sapiens), sequence (P08684 whole entry, looked up): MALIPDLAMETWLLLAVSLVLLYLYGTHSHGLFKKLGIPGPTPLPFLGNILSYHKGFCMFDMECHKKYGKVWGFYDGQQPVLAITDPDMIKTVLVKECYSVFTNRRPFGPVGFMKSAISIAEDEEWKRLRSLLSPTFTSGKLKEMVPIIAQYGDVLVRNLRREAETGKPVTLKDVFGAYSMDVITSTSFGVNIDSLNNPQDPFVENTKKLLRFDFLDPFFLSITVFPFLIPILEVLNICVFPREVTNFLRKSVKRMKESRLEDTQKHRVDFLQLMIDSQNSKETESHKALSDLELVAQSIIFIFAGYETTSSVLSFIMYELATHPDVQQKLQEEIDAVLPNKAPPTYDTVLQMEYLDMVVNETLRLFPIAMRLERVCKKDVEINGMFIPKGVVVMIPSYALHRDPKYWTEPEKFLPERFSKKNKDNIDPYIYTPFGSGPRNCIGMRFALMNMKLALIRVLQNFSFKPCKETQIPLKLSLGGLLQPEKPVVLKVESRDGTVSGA
# Cytochrome P450 2D6 (Homo sapiens), sequence (P10635 whole entry, looked up): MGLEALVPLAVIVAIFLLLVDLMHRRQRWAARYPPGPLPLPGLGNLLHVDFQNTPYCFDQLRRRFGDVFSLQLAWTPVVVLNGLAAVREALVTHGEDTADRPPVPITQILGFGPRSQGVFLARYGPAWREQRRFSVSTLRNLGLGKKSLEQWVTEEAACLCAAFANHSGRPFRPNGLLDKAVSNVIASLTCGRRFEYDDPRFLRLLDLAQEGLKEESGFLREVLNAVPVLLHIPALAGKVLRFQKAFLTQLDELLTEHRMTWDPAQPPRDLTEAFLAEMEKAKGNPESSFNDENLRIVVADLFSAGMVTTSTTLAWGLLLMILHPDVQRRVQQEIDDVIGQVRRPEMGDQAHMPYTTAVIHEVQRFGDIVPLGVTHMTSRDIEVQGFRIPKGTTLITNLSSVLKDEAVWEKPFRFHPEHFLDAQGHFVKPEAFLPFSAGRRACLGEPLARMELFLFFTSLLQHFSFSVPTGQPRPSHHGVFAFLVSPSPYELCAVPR
# Glucocorticoid receptor (Homo sapiens), sequence (P04150 whole entry, looked up, the tested form may be a part): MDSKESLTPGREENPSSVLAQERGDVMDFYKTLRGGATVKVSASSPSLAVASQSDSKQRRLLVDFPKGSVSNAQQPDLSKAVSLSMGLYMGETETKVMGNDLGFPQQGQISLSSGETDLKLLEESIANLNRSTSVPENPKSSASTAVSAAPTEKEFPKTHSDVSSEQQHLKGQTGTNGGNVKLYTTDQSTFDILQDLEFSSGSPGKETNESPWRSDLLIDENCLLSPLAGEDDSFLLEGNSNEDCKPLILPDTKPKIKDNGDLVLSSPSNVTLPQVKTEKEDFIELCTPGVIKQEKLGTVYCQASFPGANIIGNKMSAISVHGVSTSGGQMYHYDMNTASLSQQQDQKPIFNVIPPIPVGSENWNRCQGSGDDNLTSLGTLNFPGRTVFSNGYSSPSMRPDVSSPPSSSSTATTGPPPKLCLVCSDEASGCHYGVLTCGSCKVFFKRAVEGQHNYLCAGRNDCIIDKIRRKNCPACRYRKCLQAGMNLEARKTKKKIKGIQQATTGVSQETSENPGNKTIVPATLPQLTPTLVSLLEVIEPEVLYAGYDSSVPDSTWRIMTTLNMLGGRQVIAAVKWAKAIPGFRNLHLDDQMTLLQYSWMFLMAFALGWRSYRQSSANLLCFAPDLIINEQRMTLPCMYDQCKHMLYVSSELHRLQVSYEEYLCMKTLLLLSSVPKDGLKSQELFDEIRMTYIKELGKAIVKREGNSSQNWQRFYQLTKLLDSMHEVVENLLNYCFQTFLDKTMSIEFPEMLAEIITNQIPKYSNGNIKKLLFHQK
# Cytochrome P450 2C19 (Homo sapiens), sequence (P33261 whole entry, looked up): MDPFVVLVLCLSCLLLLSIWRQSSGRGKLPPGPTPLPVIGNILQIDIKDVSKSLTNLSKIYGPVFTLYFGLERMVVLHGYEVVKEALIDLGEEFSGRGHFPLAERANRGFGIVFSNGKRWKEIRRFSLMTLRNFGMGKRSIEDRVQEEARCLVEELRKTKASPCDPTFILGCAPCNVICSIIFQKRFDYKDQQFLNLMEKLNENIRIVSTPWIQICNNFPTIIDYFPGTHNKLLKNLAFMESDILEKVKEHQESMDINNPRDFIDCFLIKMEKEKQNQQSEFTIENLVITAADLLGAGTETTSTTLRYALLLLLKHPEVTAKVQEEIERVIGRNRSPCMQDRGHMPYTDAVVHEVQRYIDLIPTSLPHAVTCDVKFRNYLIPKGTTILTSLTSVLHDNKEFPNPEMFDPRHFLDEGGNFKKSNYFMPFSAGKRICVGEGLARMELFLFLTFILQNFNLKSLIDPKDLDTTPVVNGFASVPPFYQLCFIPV
Structure (SMILES),Potency [1],Potency [2],Potency [3],Potency [4],Potency (7G8),Potency (CP203),Potency (CP215),Potency (CP335),Potency (DFO2036),Potency (DIV14),Potency (ICS),Potency (TAB113),Potency (W2),Potency [5],Potency [6],Potency [7],Potency [8],Potency [9]
COc1ccc(CC(N)C(=O)NC2C(CO)OC(n3cnc4c(N(C)C)ncnc43)C2O)cc1 (stereo unspecified),inactive,inactive,1.28 µM (active),7.07 µM (active),316 nM (active),1.51 µM (active),1.07 µM (active),0.757 µM (active),891 nM (active),0.953 µM (active),316 nM (active),1 µM (active),338 nM (active),–,–,–,–,–
C[C@]12C=CC(=O)C=C1CCC1C2C(O)C[C@]2(C)C1CC[C@]2(O)C(=O)CO (stereo partly specified),inactive,inactive,inactive,–,inactive,inactive,inactive,inactive,inactive,inactive,inactive,inactive,inactive,–,–,–,–,–
COC(=O)C(Cc1ccccc1)NC(=O)C(N)CC(=O)O (stereo not drawn) (H-Asp-Phe-OMe; configuration not given here),inactive,inactive,inactive,–,inactive,inactive,inactive,inactive,inactive,inactive,inactive,inactive,inactive,inactive,–,–,–,–
COC1C=CO[C@@]2(C)Oc3c(C)c(O)c4c(O)c(c5c(nc6cc(C)ccn65)c4c3C2=O)NC(=O)/C(C)=C\C=CC(C)C(O)[C@@H](C)C(O)C(C)[C@@H](OC(C)=O)C1C (stereo partly specified),inactive,inactive,–,inactive,3160 nM (active),–,13.5 µM (active),13.5 µM (active),–,1.07 µM (active),5010 nM (active),12.6 µM (active),1900 nM (active),–,inactive,–,–,–
CC1(C)OC2CC(=O)OC[C@@]23C1CC(=O)[C@]1(C)C3CC[C@@]2(C)C(c3ccoc3)OC(=O)C3O[C@@]321 (stereo partly specified),inactive,inactive,inactive,–,inactive,inactive,inactive,inactive,inactive,inactive,inactive,inactive,–,–,–,–,–,–
COc1ccc2cc(C(C)CO)ccc2c1 (stereo unspecified),inactive,inactive,inactive,inactive,inactive,inactive,inactive,inactive,inactive,inactive,inactive,–,inactive,inactive,–,–,–,–
CC(C)C1CCC(C(=O)NC(Cc2ccccc2)C(=O)O)CC1 (stereo unspecified),inactive,inactive,inactive,inactive,inactive,inactive,inactive,inactive,inactive,inactive,inactive,inactive,inactive,inactive,–,–,–,–
CC1CCC(C(C)C)C(=O)C1 (stereo unspecified),inactive,inactive,inactive,–,inactive,inactive,inactive,inactive,inactive,inactive,inactive,inactive,inactive,inactive,–,–,–,–
NC(C(=O)O)[C@@H]1CC(Cl)=NO1 (stereo partly specified),inactive,inactive,–,–,631 nM (active),3.38 µM (active),3.01 µM (active),1.2 µM (active),2000 nM (active),2.39 µM (active),891 nM (active),1 µM (active),849 nM (active),inactive,–,–,–,–
C[C@@H](CN1c2ccccc2Sc2ccccc21)N(C)C,–,–,–,–,–,–,–,–,–,–,–,–,–,–,–,2 µM (active) and 316 nM (active),–,–
COc1ccc(-c2cc(=O)c3c(O)cc(O)cc3o2)cc1,inactive,inactive,–,–,–,–,–,–,–,–,–,–,–,2.51 µM (active) and 7.94 µM (active) and 3.16 µM (active),–,–,> 20.6 µM,–
CC1=C(CCC(=O)O)c2cc3nc(cc4[nH]c(cc5[nH]c(cc1n2)c(C)c5C(C)O)c(C)c4C(C)O)C(C)=C3CCC(=O)O (stereo unspecified),inactive,inactive,–,–,–,–,–,–,–,–,–,–,–,inactive,–,–,–,–
OCC1O[C@H](OC2C(CO)O[C@@](O)(CO)C2O)C(O)C(O)C1O (stereo partly specified),inactive,inactive,inactive,inactive,inactive,inactive,inactive,inactive,–,inactive,inactive,inactive,inactive,inactive,–,–,–,–
C/C(=C\CNc1ncnc2nc[nH]c12)CO,–,–,–,–,–,–,–,–,–,–,–,–,–,inactive,–,inactive,–,inactive
COc1c(O)cc(O)cc1O,inactive,inactive,–,–,–,–,–,–,–,–,–,–,–,–,inactive,–,–,–
CC(C)=CCC[C@](C)(O)C1CC=C(C)CC1 (stereo partly specified),inactive,inactive,inactive,inactive,inactive,inactive,inactive,inactive,inactive,inactive,inactive,inactive,inactive,–,–,–,–,–
C[C@@](N)(C(=O)O)c1cccc(CC(=O)O)c1,–,–,–,–,–,–,–,–,–,–,–,–,–,–,–,–,> 46 µM,–
C/C1=C2N=C(/C=C3N=C(/C(C)=C4\[N-]C(C)(C5N=C1C(C)(CCC(=O)NCC(C)OP(=O)([O-])O[C@H]1C(O)C(n6cnc7cc(C)c(C)cc76)O[C@@H]1CO)C5CC(N)=O)C(C)(CC(N)=O)C4CCC(N)=O)C(C)(CC(N)=O)C\3CCC(N)=O)C(C)(C)C/2CCC(N)=O.[CH2-]C1OC(n2cnc3c(N)ncnc32)C(O)C1O.[Co] (stereo partly specified),inactive,inactive,14.4 µM (active),–,inactive,inactive,inactive,inactive,inactive,inactive,–,inactive,–,–,inactive,–,–,–
COC(=O)N/N=C/C1=C[N+](=O)c2ccccc2[N+]1=O,inactive,inactive,inactive,inactive,inactive,–,inactive,inactive,inactive,inactive,inactive,inactive,–,inactive,–,–,–,–
